Compounds with a hit are over-represented: about 31% of the library has one in this group of screens.
CYP2C9 inh: blocks human cytochrome P450 2C9 | CYP2C9 Supersomes, luciferin-H conversion, luminescence | P11712 | inhibition, % at 5 µM | 96,000 compounds, 20% hits;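 active = blocking of liver enzyme CYP2C9 beyond about 50% at 5 µM, limit read from the data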
Target sequence (P11712 whole entry, looked up): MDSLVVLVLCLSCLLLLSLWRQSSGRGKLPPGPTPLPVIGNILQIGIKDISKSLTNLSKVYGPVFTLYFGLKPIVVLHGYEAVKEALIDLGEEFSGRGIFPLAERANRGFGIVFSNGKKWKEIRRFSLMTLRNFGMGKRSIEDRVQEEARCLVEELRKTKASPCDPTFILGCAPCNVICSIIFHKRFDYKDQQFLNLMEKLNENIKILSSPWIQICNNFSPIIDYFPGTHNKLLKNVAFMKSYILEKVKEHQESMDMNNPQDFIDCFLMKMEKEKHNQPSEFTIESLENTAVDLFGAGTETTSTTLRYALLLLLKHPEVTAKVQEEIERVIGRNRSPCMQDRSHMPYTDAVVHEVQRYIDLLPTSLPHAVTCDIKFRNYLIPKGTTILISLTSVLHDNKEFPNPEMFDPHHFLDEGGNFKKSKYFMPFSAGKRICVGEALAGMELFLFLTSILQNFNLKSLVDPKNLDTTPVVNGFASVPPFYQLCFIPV
CYP2C9 activ: activators of human CYP2C9; AID 1024; P11712; 96,000 compounds, 1.4% hits; recombinant CYP2C9, luciferin-H conversion, luminescence; active compounds read high; factor 1 = untreated enzyme, 0 = blocked; activation factor at 5 µM;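 active = activation factor of 2 or more for CYP2C9 at a 5 µM dose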;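 note: 0 = sulfaphenazole-blocked wells and 1 = vehicle-only wells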
CYP2C19 inhib: inhibitors of human CYP2C19; CYP2C19 Supersomes, luciferin-H EGE luminescence, 30 min; 96,000 compounds, 21% hits; P33261; inhibition, % at 5 µM; AID 778;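 active = CYP2C19 inhibition above a set limit at 5 µM in the primary screen, cut at about 50% in these data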;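 note: plate controls were negative control wells for no effect and 2.5 mM tranylcypromine positive control for full effect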
CYP2C19 act: increases human CYP2C19 enzyme activity. 96,000 tested, under 10 active. activation factor at 5 µM. AID 1025. P33261. recombinant CYP2C19, luciferin-H EGE luminescence; active compounds read high; 0 = fully inhibited enzyme, 1 = untreated enzyme;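 active = activation factor of at least 2 at 5 µM in the primary screen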;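 note: 0 = wells with 2.5 mM tranylcypromine and 1 = vehicle-only wells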
* = called active by the depositor.

Results for COc1ccccc1N1CCN(c2nc3ccccn3c(=O)c2C=O)CC1 ?
CYP2C9 inh: -30; CYP2C9 activ: 1.3; CYP2C19 inhib: 71*; CYP2C19 act: 0.3

How did COC(=O)c1ccc2c(c1)C(C)(C)C(/C=C/c1ccccc1O)=[N+]2C do in these assays?
CYP2C9 inh: 59*; CYP2C9 activ: 0.4; CYP2C19 inhib: 42; CYP2C19 act: 0.6

Results for Cc1cc(C)nc(NC(=O)CSc2nc3cc(Cl)ccc3s2)n1 ?
CYP2C9 inh: -167; CYP2C9 activ: 2.7*; CYP2C19 inhib: -1; CYP2C19 act: 1

How did COc1ccccc1CNC(=O)C(CCSC)NS(=O)(=O)c1ccc2c(c1)oc(=O)n2C (stereo not drawn) do in these assays?
CYP2C9 inh: 4; CYP2C9 activ: 1; CYP2C19 inhib: 91*; CYP2C19 act: 0.1

Results for COc1cc(-c2cc(OC)c3c(C)oc(C)c3c(=O)c2)ccc1O ?
CYP2C9 inh: 94*; CYP2C9 activ: 0.1; CYP2C19 inhib: 42; CYP2C19 act: 0.6

How did O=C(O)c1ccc(NS(=O)(=O)c2cc(Cl)ccc2Cl)cc1O do in these assays?
CYP2C9 inh: 20; CYP2C9 activ: 0.8; CYP2C19 inhib: -1; CYP2C19 act: 1

How did O=C(c1cc(S(=O)(=O)N2CCOCC2)c(Cl)cc1Cl)N1CCCCC1 do in these assays?
CYP2C9 inh: 0; CYP2C9 activ: 1; CYP2C19 inhib: 20; CYP2C19 act: 0.8

Results for COC(=O)c1c(/N=C/NOCc2ccc(Cl)cc2)sc2c1CCN(c1ncc(C(F)(F)F)cc1Cl)C2 ?
CYP2C9 inh: 3; CYP2C9 activ: 1; CYP2C19 inhib: 9; CYP2C19 act: 0.9

Results for COC(=O)c1ccc(N2CCN(C)CC2)c(NC(=O)c2cc3ccccc3o2)c1 ?
CYP2C9 inh: 38; CYP2C9 activ: 0.6; CYP2C19 inhib: 12; CYP2C19 act: 0.9

How did CC1(C)CC(=O)C2=C(C1)N(c1ccccc1)C(N)=C(C#N)C2c1ccsc1 (stereo not drawn) do in these assays?
CYP2C9 inh: 75*; CYP2C9 activ: 0.2; CYP2C19 inhib: 68*; CYP2C19 act: 0.3

What do the screens show for `O=C(NC1CCCCC1)NC1CC2CCC(C1)N2Cc1nnnn1Cc1ccc2c(c1)OCO2` (stereo not drawn)?
CYP2C9 inh: 6; CYP2C9 activ: 0.9; CYP2C19 inhib: 20; CYP2C19 act: 0.8

What do the screens show for `O=C(CSc1nc(O)c(C2CCCCC2)c(=O)[nH]1)Nc1ccc(Cl)cc1`?
CYP2C9 inh: 66*; CYP2C9 activ: 0.3; CYP2C19 inhib: 15; CYP2C19 act: 0.8

How did COc1ccc(OC(C)C(=O)N2CCN(c3ccccn3)CC2)cc1 (stereo not drawn) do in these assays?
CYP2C9 inh: 30; CYP2C9 activ: 0.7; CYP2C19 inhib: 21; CYP2C19 act: 0.8

What do the screens show for `CCOC(=O)c1c(N2C(=O)Nc3cc(Cl)c(Cl)cc3N2O)sc2c1CCCCC2`?
CYP2C9 inh: 70*; CYP2C9 activ: 0.3; CYP2C19 inhib: 17; CYP2C19 act: 0.8

What do the screens show for `CCOC(=O)N1CCN(S(=O)(=O)c2ccc(OCC)c(C)c2)CC1`?
CYP2C9 inh: -66; CYP2C9 activ: 1.7; CYP2C19 inhib: 96*; CYP2C19 act: 0

Results for COc1ccc(CC(=O)OCC(=O)NC(=O)NC2CCCCC2)cc1 ?
CYP2C9 inh: 56*; CYP2C9 activ: 0.4; CYP2C19 inhib: 12; CYP2C19 act: 0.9

Results for CCOC(=O)CSc1nnc(C)c(=O)[nH]1 ?
CYP2C9 inh: -10; CYP2C9 activ: 1.1; CYP2C19 inhib: -13; CYP2C19 act: 1.1

Results for CCOC(=O)C(NC(C)=O)(NS(=O)(=O)c1ccccc1)C(F)(F)F (stereo not drawn) ?
CYP2C9 inh: -3; CYP2C9 activ: 1; CYP2C19 inhib: 5; CYP2C19 act: 1

Results for CCOC(=O)c1cc(C(=O)c2cccs2)n2ccc(C(C)=O)cc12 ?
CYP2C9 inh: 13; CYP2C9 activ: 0.9; CYP2C19 inhib: -3; CYP2C19 act: 1

Results for N#Cc1nc(COc2ccc(Br)cc2)oc1N1CCCC1 ?
CYP2C9 inh: 65*; CYP2C9 activ: 0.4; CYP2C19 inhib: 99*; CYP2C19 act: 0

What do the screens show for `CCOc1ccc2[nH]c(=O)c(C(c3nnnn3CC3CCCO3)N3CCc4ccccc4C3)cc2c1` (stereo not drawn)?
CYP2C9 inh: 68*; CYP2C9 activ: 0.3; CYP2C19 inhib: 50*; CYP2C19 act: 0.5

Results for CCOC(=O)CSc1nnc(CCc2nc3ccccc3[nH]2)n1C ?
CYP2C9 inh: 0; CYP2C9 activ: 1; CYP2C19 inhib: 0; CYP2C19 act: 1

What do the screens show for `COC(=O)c1cc(OC)c(OC)cc1NC(=O)Nc1ccccc1OC`?
CYP2C9 inh: -30; CYP2C9 activ: 1.3; CYP2C19 inhib: -14; CYP2C19 act: 1.1

How did O=C(O)C1C2C=CC(C2)C1C(=O)NCCCn1ccnc1 (stereo not drawn) do in these assays?
CYP2C9 inh: 67*; CYP2C9 activ: 0.3; CYP2C19 inhib: 88*; CYP2C19 act: 0.1

How did CCN1CCN(C(=O)C2CCN(S(=O)(=O)c3cccc4cccnc34)CC2)CC1 do in these assays?
CYP2C9 inh: -72; CYP2C9 activ: 1.7; CYP2C19 inhib: -15; CYP2C19 act: 1.2

Results for O=C(Nc1ccc(F)cc1)N1CCN(C/C=C/c2ccccc2)CC1 ?
CYP2C9 inh: 51*; CYP2C9 activ: 0.5; CYP2C19 inhib: 42; CYP2C19 act: 0.6

What do the screens show for `CCOC(=O)C(CCc1nnc(N)s1)C(=O)OCC`?
CYP2C9 inh: 19; CYP2C9 activ: 0.8; CYP2C19 inhib: 10; CYP2C19 act: 0.9

Results for Cc1c(C(C)O)nnn1-c1nonc1N (stereo not drawn) ?
CYP2C9 inh: 7; CYP2C9 activ: 0.9; CYP2C19 inhib: 5; CYP2C19 act: 0.9

What do the screens show for `O=C(Cc1sc(-c2ccccc2)nc1-c1ccccc1)Nc1ccccc1`?
CYP2C9 inh: 52*; CYP2C9 activ: 0.5; CYP2C19 inhib: 0; CYP2C19 act: 1

What do the screens show for `COc1ccc(/C=N/NC(=O)CCc2c(C)n[nH]c2C)cc1O`?
CYP2C9 inh: 64*; CYP2C9 activ: 0.4; CYP2C19 inhib: 10; CYP2C19 act: 0.9

How did CN1c2cccc3cccc(c23)N(C)C1(C)C do in these assays?
CYP2C9 inh: -2; CYP2C9 activ: 1; CYP2C19 inhib: 24; CYP2C19 act: 0.8

What do the screens show for `COc1ccc(N2C(=O)CC(c3ccc(OC(C)C)cc3)C2=O)cc1` (stereo not drawn)?
CYP2C9 inh: 28; CYP2C9 activ: 0.7; CYP2C19 inhib: -15; CYP2C19 act: 1.2

Results for O=C(NCc1ccco1)C1CCC(CNS(=O)(=O)c2cccc3cccnc23)CC1 (stereo not drawn) ?
CYP2C9 inh: -9; CYP2C9 activ: 1.1; CYP2C19 inhib: 4; CYP2C19 act: 1

Results for COc1cc(C2C(C#N)=C(N)OC3=C2C(=O)CC(C)(C)C3)c([N+](=O)[O-])cc1OC (stereo not drawn) ?
CYP2C9 inh: 9; CYP2C9 activ: 0.9; CYP2C19 inhib: -5; CYP2C19 act: 1.1

What do the screens show for `CN(C(=O)c1ccc(-c2nn(C)c(=O)c3ccccc23)cc1)c1ccccc1`?
CYP2C9 inh: 62*; CYP2C9 activ: 0.4; CYP2C19 inhib: 47; CYP2C19 act: 0.5

What do the screens show for `CCN(C(=O)Cc1c(C(=O)O)[nH]c2ccccc12)c1cc(OC)ccc1OC`?
CYP2C9 inh: 14; CYP2C9 activ: 0.9; CYP2C19 inhib: -18; CYP2C19 act: 1.2

What do the screens show for `CCOC(=O)c1ccc(Nc2cc(C)nc(C)c2C(=O)OCC)cc1`?
CYP2C9 inh: 52*; CYP2C9 activ: 0.5; CYP2C19 inhib: 89*; CYP2C19 act: 0.1

Assay outcomes deposited in PubChem by Sanford-Burnham Center for Chemical Genomics.
